Screening data: PubChem, National Center for Advancing Translational Sciences (NCATS)
Most compounds without a hit are left out; they make up all but 3.6% or so of the library.
GPR32 ag: activates human resolvin D1 receptor GPR32; CHO-K1 GPR32 beta-arrestin PathHunter luminescence, 90 min; zero percent set by DMSO-only wells; actives 2.5% (n = 48,000); AID 1346428; O75388; activation, % at 76.9 µM;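 active = activation of at least 60% and not above a set upper limit, about 1 call in 100 departs from these limits; inconclusive = activation of 40% to 60%, or above that upper limit; inactive = activation under 40%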
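Luminescent readout of beta-Gal complementation quantifies ligand-induced beta-arrestin association with GPR32 in CHO-K1 cells; 90 min compound incubation at 37 °C, detection 1 h at room temperature.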
B2AR arrestin ag: beta-arrestin recruitment by human beta2-adrenergic receptor ligands | HTLA Tango cells, beta-arrestin recruitment, luciferase luminescence, 18 h | Potency, µM (highest dose often 46.1 µM), usual class: activators | AID 1347077 | 44,000 tested, under 10 active
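Tango cell line, 1% FBS DMEM; cpd titration up to 46 microM; 18 hr, 37 degrees C, 5% CO2. Luciferin/ATP substrate mix added, 15 min RT, luminescence. %Activity, CRC fitting, curve-class categorization.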
HTT prom inh: inhibits huntingtin promoter activity. Potency, µM (titrated, usually from 57.5 µM), most hits filed as inhibitors. actives 0.93% (n = 48,000). HEK293 HTT promoter firefly luciferase reporter, 24 h; note: nearly all actives have a fitted effect of over 50% in size
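Firefly luciferase signal from promoter-reporter HEK293 cells was scaled between vehicle (0%) and zero RLU (-100%). Compounds were tested at final concentrations of up to 57.5 uM over 24 h at 37 degrees C. PTC124 at 50 uM final served as control inhibitor.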
TSG101-PTAP inh: TSG101-PTAP interaction inhibition, HIV-1 budding; Potency, µM (series often up to 115 µM), actives largely listed as inhibitors; AID 1347069; Q99816; 44,000 tested, under 10 active; Fluorescence polarization, FITC-PTAP peptide/Tsg101, 20 min
Target sequence (Q99816 whole entry, looked up): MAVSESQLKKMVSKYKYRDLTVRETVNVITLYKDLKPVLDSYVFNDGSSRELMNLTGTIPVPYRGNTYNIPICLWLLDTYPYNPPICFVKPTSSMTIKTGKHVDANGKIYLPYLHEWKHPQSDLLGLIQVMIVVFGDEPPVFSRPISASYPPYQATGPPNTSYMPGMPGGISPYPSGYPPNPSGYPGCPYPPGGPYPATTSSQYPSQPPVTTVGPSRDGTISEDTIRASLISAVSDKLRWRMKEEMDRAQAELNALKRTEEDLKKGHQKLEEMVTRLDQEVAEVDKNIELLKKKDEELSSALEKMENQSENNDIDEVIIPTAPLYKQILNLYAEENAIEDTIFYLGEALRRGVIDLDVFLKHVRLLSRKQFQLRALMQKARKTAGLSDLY
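Read-out is FITC fluorescence polarization. Compounds were added to Tsg101 binding domain (10 uM final), then FITC-PTAP peptide (50 nM final), 20 min at r.t. Total S+P intensity flags fluorescent compounds.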
GALK inh: GALK (human) enzyme inhibition; recombinant GALK, Kinase-Glo ATP luminescence, 1 h; P51570; 44,000 tested, under 10 active; Potency, µM (top dose mostly 57.5 µM), most hits filed as inhibitors
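5 nM GALK with 35 µM ATP and 100 µM galactose in HEPES pH 8.0, MgCl2, NaCl, DTT, BSA; 1 h RT reaction, remaining ATP detected by Kinase-Glo Plus luminescence after 10 min; qHTS concentration series.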
HTT-AS promoter: activates huntingtin-antisense promoter activity | HEK293 HTT-AS promoter firefly luciferase reporter, 24 h; response scale: percent change from vehicle, -100% = no light | Potency, µM (titrated, usually from 57.5 µM), most hits filed as activators | actives 0.24% (n = 48,000) | AID 1508624; note: nearly all actives have a fitted effect of over 55% in size
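Luminescence was read after Dual-Glo reagent and a 10 min room-temperature incubation. Values were normalized to vehicle (0% activity) and zero RLU (-100% activity). Reporter HEK293 cells had been exposed to compounds (up to 57.5 uM final) for 24 h.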
Hits are given with their value; . = inactive; ? = inconclusive; / = no result given. Unless noted, calls come from the whole dose curve; as a rule, active = well fitted curve in the direction sought with a large enough effect; inconclusive = small, poorly fitted or top-dose-only effect, or another doubt; inactive = no such curve, though single readings can be large; an effect the other way counts as inactive or inconclusive.

SMILES	GPR32 ag	B2AR arrestin ag	HTT prom inh	TSG101-PTAP inh	GALK inh	HTT-AS promoter
CC(=O)c1cccc(NC(=O)CN2C(=O)c3ccccc3Sc3ncccc32)c1	71.5	.	.	.	.	?
O=C(O)C1=CC(O)C(O)[C@H](O)C1 (stereo not given in full)	/	/	.	/	/	.
CCc1cc2cc(OC)c(OC)cc2c(Cc2ccccc2)n1	.	/	.	/	/	.
O=C(CCCn1c(=O)[nH]c2ccsc2c1=O)N1CCN(c2cccc(C(F)(F)F)c2)CC1	92	.	?	.	.	.
COc1cc(OC)cc(-c2cc3nc(C)c(CCC(=O)Nc4ccc(C(C)=O)cc4)c(C)n3n2)c1	.	.	3.2µM	.	.	.
CCC(C)NC(=O)c1ccc2c(c1)sc1nc(-c3ccc(OC)cc3)cn12 (stereo not given)	81	.	.	.	.	.
O=C1NC(=O)C(=Cc2ccc3nccc(-c4ccncc4)c3c2)S1	/	/	?	/	/	.
CCCN(CCC)CCNC(=O)Cn1cc2c(n1)-c1c(oc(C(=O)N3CCCC3)c1C)CC2	.	22.4µM	.	.	.	.
CCOCCCNc1ncnc2onc(C)c12	.	.	.	.	.	.
Cc1cccc(C(=O)Nc2nnc(S(=O)(=O)N3CCOCC3)s2)c1	?	.	.	.	.	.
CCN(CCCNC(=O)CSc1cc(=O)n(CC)c2ccccc12)c1cccc(C)c1	75	.	?	.	.	.
CCn1c(=O)cc(SCC(=O)NCCc2cccc(C)c2)c2ccccc21	97	.	.	.	.	.
CN(c1ncccc1CNc1nc(Nc2ccc3c(c2)CC(=O)N3)ncc1C(F)(F)F)S(C)(=O)=O	/	/	?	/	/	.
CCOC(=O)CSc1nc2ccc(NC(=O)COc3ccccc3C)cc2s1	75.2	.	.	.	.	.
COc1ccc2[nH]cc(CCNC(=O)Nc3cc(C)cc(C)c3)c2c1	.	.	.	.	.	.
COC(=O)c1ccc2c(c1)N(CC(=O)Nc1ccc(OC)c(Cl)c1)C(=O)c1ccccc1S2	.	.	.	.	.	.
Cc1ccc(CCNc2ncnc3onc(C)c23)cc1	97	.	?	.	.	.
CC1=C(C(=O)Nc2cc3cn[nH]c3cc2F)C(c2ccc(Cl)cc2F)N=C(c2ccnc(Cl)c2)N1 (stereo not given)	/	/	.	/	/	.
CC(NC(CCc1ccccc1)C(=O)O)C(=O)N1C(=O)N(C)CC1C(=O)O (stereo not given)	.	/	.	/	/	.
O=c1cc(COc2ccccc2Cl)nc2scc(-c3ccccc3)n12	86.2	.	.	.	.	.
O=C(NCCc1ccccc1)c1c[nH]c2ccc(S(=O)(=O)Nc3ccc(F)cc3F)cc2c1=O	100.0	.	.	.	.	.
Cc1ccc(NC(=O)c2cccc(C(C)(C)C#N)c2)cc1Nc1ccc2ncn(C)c(=O)c2c1	/	/	?	/	/	.
CCCCC(CC)CNC(=O)CCCCCn1c(=O)[nH]c2ccsc2c1=O (stereo not given)	80	.	.	.	.	.
CCc1ccc(NCc2cccn2-c2nnc(N3CCCCCC3)s2)cc1	.	.	10µM	.	.	.
O=C(NCc1ccc(Cl)cc1)C1CCC(CNS(=O)(=O)c2ccccc2)CC1 (stereo not given)	83.0	.	.	.	.	.
SMILES	GPR32 ag	B2AR arrestin ag	HTT prom inh	TSG101-PTAP inh	GALK inh	HTT-AS promoter
COc1ccc2nc(NC(=O)Nc3ccccc3)sc2c1	100.9	/	.	/	/	?
CC1(C)S[C@@H]2[C@H](NC(=O)C(c3ccccc3)S(=O)(=O)O)C(=O)N2[C@H]1C(=O)O (stereo not given in full)	.	/	.	/	/	.
COc1ccc2nc(NC(=O)c3cc(=O)c4ccccc4o3)sc2c1	.	.	.	.	.	3.16µM
Cc1cn2cc(C(=O)N(C)CCO)cc(N[C@@H]3CCOc4cccc(C)c43)c2n1	/	/	.	/	/	.
CCCNC(=O)[C@H]1O[C@H]1C(=O)N[C@H](C(=O)N1CCC[C@@H]1C(=O)OC)C(C)CC (stereo not given in full)	/	/	.	/	/	.
CCn1c(-c2nonc2N)nc2cncc(CNC3CCNCC3)c21	/	/	.	/	/	.
CN(c1ccc(F)cc1)S(=O)(=O)N1CCCC(C(=O)NCc2ccccc2Cl)C1 (stereo not given)	.	.	?	.	.	.
Cn1cnc(=N)c2[nH]cnc21	/	/	.	/	/	?
O=C(CC12CC3CC(CC(C3)C1)C2)Nc1cccc2nc(NCCNCCO)ccc12	/	/	.	/	/	.
CCc1ccc(CN(C(=O)c2cc3ccccc3oc2=O)C2CCS(=O)(=O)C2)cc1 (stereo not given)	.	.	.	.	.	3.55µM
CCOC(=O)N1CCN([N+]([O-])=NOc2ccc([N+](=O)[O-])cc2C#N)CC1	/	/	.	/	/	.
O=C(C=CC=Cc1ccc2c(c1)OCO2)N1CCCCC1	/	/	.	/	/	?
Cc1ccc(Cl)cc1N1CCN(C(=O)C2CCCN(Cc3nc(-c4cccc(Cl)c4)oc3C)C2)CC1 (stereo not given)	.	.	35.5µM	.	.	.
COc1ccccc1CNC(=O)CCc1c(C)nc2cc(-c3ccc(Cl)cc3)nn2c1C	.	.	4µM	.	.	.
Fc1ccc(-n2ncc3c(NCCCn4ccnc4)ncnc32)cc1	?	.	.	.	.	2.8µM
Cc1ccc(C(=O)N(CCCN)[C@@H](c2oc3cc(Cl)ccc3c(=O)c2Cc2ccccc2)C(C)C)cc1	/	/	.	/	/	.
Cc1ccc(CNS(=O)(=O)c2ccc3[nH]c4c(c3c2)CCCC4)cc1	72	.	.	.	.	.
CCOC(=O)N1CCc2c(sc(NCc3cccs3)c2C(=O)Nc2cc(OC)ccc2OC)C1	.	.	.	.	.	.
CCOc1ccccc1NC(=O)c1c(NC(=O)c2cccc(C)c2)sc2c1CCC2	.	.	.	.	.	.
Cn1c(=O)n(C)c2cc(N3CCCCC3)c(NC(=O)c3c(F)cccc3F)cc21	118.1	.	/	.	.	/
COC(=O)[C@H](CCCN=C(N)N)NS(=O)(=O)c1ccc(C)cc1	/	/	.	/	/	.
COc1ccc(NCc2cccn2-c2nnc(N3CCOCC3)s2)cc1OC	.	.	?	.	.	.
CCO[C@@H]1O[C@H](C(COCc2ccccc2)OCc2ccccc2)[C@H](OCc2ccccc2)[C@H]1O (stereo not given in full)	.	/	?	/	/	.
CC(=O)Nc1ccc(S(=O)(=O)NCC2CCC(C(=O)NCc3ccccc3)CC2)cc1 (stereo not given)	98.8	.	.	.	.	.
Cc1ccccc1OCC(=O)Nc1ccc2[nH]c(=O)sc2c1	108.6	.	.	.	.	.
